This is an account of results in PubChem BioAssay (NCATS).

Records with an inconclusive call do not appear. The source made the active and inactive calls. Unless noted, calls follow the shape of the dose curve; as a rule, active = well fitted curve in the direction sought with a large enough effect; inconclusive = small, poorly fitted or top-dose-only effect, or another doubt; inactive = no such curve, though single readings can be large; an effect the other way counts as inactive or inconclusive.

The target in experiment [1] is Peroxisome proliferator-activated receptor gamma (Homo sapiens) (UniProt P37231). Kind of experiment: qHTS assay for small molecule antagonists of peroxisome proliferator-activated receptor gamma signaling (AID 588537; active = well fitted inhibition curve with a large enough effect in the signal ratio, with a control signal flat, not every such curve was filed as active; the % refers to the signal ratio;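 also: reporter cells co-stimulated with 50 nM rosiglitazone agonist during compound treatment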). Particulars: HEK293 PPARg-UAS-bla, beta-lactamase ratio, antagonist mode; series mostly up to 76.8 µM. In outline:
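PPARγ-UAS-bla HEK293 cells (3000/well) in 1% charcoal/dextran-stripped FBS are treated with compound, then stimulated with 50 nM rosiglitazone for 16 h at 37 °C. Read-out is CCF4 β-lactamase fluorescence after 2 h at RT. IC50 comes from Hill fits normalised to rosiglitazone and DMSO.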
On the technique in general: Quantitative high-throughput screening tests each substance at several concentrations.

A short description of experiment [2]: S16 Schwann cell PMP22 intronic element beta-lactamase assay (AID 624044; calls by dose curve; also: nearly all actives have a fitted effect of over 15% in size). To be noted: S16 rat Schwann cells, PMP22 element beta-lactamase FRET, 24 h; ratio activity, negative = inhibition: at 38.3 µM (top of the series). In outline:
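Rat S16 Schwann cells with beta-Lac driven by a PMP22 intronic element, compound-treated 24 h at 37 °C. LiveBLAzer FRET B/G read: 460 nm normalized to potassium clavulanate vs DMSO; 535 nm FRET as viability; concentration-effect curves classified.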

Experiment [3] addresses Cytochrome P450 2D6 (Homo sapiens) (UniProt P10635). As to the kind of experiment: qHTS Assay for Inhibitors and Substrates of Cytochrome P450 2D6 (AID 891). Also: nearly all actives have a fitted effect of over 60% in size. To be noted: recombinant CYP2D6, luciferin-ME EGE luminescence; series mostly up to 57.1 µM. In outline: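 Human CYP2D6 (5 nM) with 30 uM Luciferin-ME EGE (at Km) in 100 mM KPO4, compound preincubated 10 min, then NADPH regeneration system for 60 min at room temperature. Luciferin read by luminescence; normalized to 1.43 uM quinidine.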

Experiment [4] has as its target DNA dC->dU-editing enzyme APOBEC-3G (Homo sapiens) (UniProt Q9HC16). Kind of experiment: qHTS for inhibitors of Vif-A3G interactions: Validation (AID 588379). To be noted: Vif-A3G protein interaction assay; series mostly up to 46.1 µM. In outline: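 HeLa cells stably expressing Vif and A3G-eYFP, 700 cells/well, incubated overnight at 37 deg C, then exposed to compound overnight at 37 deg C. Inhibition of Vif-mediated degradation read as increased yellow fluorescence (Ex 488/Em 500-530) by laser-scanning cytometry.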

The nature of experiment [5]: qHTS Assay for Identification of Small Molecule Antagonists for Thrombopoietin (TPO) Signaling Pathway (AID 918). Also: potency is read from the fitted curve at half-maximal effect; nearly all actives have a fitted effect of over 60% in size. To be noted: TPO-dependent cell signaling reporter, antagonist mode. In outline: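 Ba/F3 (murine, hTPO-R, GPIIb-luc reporter); overnight IL-3 withdrawal; cpd + TPO 26 pM final (EC50); 24 h 37 C/5% CO2; Steadylite luminescence after 10 min RT.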
A short description of experiment [6]: qHTS Assay for Identification of Small Molecule Antagonists for NFkB Signaling Pathway (AID 895; active = well fitted inhibition curve with a large enough effect in the signal ratio, with a control signal flat, not every such curve was filed as active; the % refers to the signal ratio). Particulars: NFkB beta-lactamase reporter cells, FRET ratio 460/530, stimulated with 10 pM TNF alpha; series mostly up to 38.3 µM. In outline: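 ME-180 NFkB-bla cells (beta-lactamase under NFkB response element), plated overnight, treated with compound then 10 pM TNF alpha (about EC50) for 5 hrs at 37 C. LiveBLAzer FRET read at 460/530 nm emission, 405 nm excitation.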

Experiment [7] deals with Muscarinic acetylcholine receptor M1 (Rattus norvegicus) (UniProt P08482). As to the kind of experiment: qHTS Assay for Antagonists of Acetylcholine Muscarinic M1 Receptor: Measurement of IP-One Response (AID 944). Also: nearly all actives have a fitted effect of over 75% in size. To be noted: CHO-M1 cells, IP-One HTRF, antagonist mode; series mostly up to 46.1 µM. In outline:
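M1-CHO (rat), 2000 cells/well, overnight recovery; cpd 10 min; carbachol EC80 (200 nM), 30 min, HEPES buffer + 50 mM LiCl pH 7.4; IP-One HTRF, Ex 337, Em 620/665 nm.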

The subject of another experiment is 3D7. Kind of experiment: qHTS profiling for inhibitors of Plasmodium falciparum proliferation (AID 504749). Also: nearly all actives have a fitted effect of over 60% in size. To be noted: P. falciparum in erythrocytes, SYBR Green DNA, 72 h; series mostly up to 28.7 µM. In outline:
(§1)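 P. falciparum-infected erythrocytes (0.3% parasitemia, 2.5% hematocrit) incubated with compound 72 h at 37 C, 5% CO2. Parasite DNA detected by SYBR Green after lysis, overnight at room temperature; normalised to 0.29 uM artemisinin and DMSO.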

A further experiment has as its system CP185. The description is as above. Particulars: P. falciparum in erythrocytes, SYBR Green DNA, 72 h; series mostly up to 28.7 µM. In outline: as §1
The subject of the next experiment is CP192. Described as above. Particulars: P. falciparum in erythrocytes, SYBR Green DNA, 72 h; series mostly up to 28.7 µM. In outline: as §1
For the next experiment, the system named is CP194. The experiment is described as above. To be noted: P. falciparum in erythrocytes, SYBR Green DNA, 72 h; series mostly up to 28.7 µM. In outline:
as §1

A further experiment concerns CP201. The experiment is described as above. Particulars: P. falciparum in erythrocytes, SYBR Green DNA, 72 h; series mostly up to 28.7 µM. In outline:
as §1

Another experiment concerns CP203. The description is as above. To be noted: P. falciparum in erythrocytes, SYBR Green DNA, 72 h; series mostly up to 28.7 µM. In outline:
as §1

A further experiment relates to CP238. Described as above. Particulars: P. falciparum in erythrocytes, SYBR Green DNA, 72 h; series mostly up to 28.7 µM. In outline:
as §1

A further experiment concerns CP247. The description is as above. Particulars: P. falciparum in erythrocytes, SYBR Green DNA, 72 h; series mostly up to 28.7 µM. In outline:
as §1

For another experiment, the system named is CP286. Described as above. To be noted: P. falciparum in erythrocytes, SYBR Green DNA, 72 h; series mostly up to 28.7 µM. In outline: as §1
A further experiment deals with CP291. The description is as above. Particulars: P. falciparum in erythrocytes, SYBR Green DNA, 72 h; series mostly up to 28.7 µM. In outline:
as §1

The test system of another experiment is CP305. Described as above. Particulars: P. falciparum in erythrocytes, SYBR Green DNA, 72 h; series mostly up to 28.7 µM. In outline:
as §1

The test system of a further experiment is DIV30. Described as above. Particulars: P. falciparum in erythrocytes, SYBR Green DNA, 72 h; series mostly up to 28.7 µM. In outline: as §1
A further experiment has as its system PC49. The experiment is described as above. Particulars: P. falciparum in erythrocytes, SYBR Green DNA, 72 h; series mostly up to 28.7 µM. In outline: as §1

Chain of Cytochrome P450 2D6 (Homo sapiens) (P10635 whole entry, looked up): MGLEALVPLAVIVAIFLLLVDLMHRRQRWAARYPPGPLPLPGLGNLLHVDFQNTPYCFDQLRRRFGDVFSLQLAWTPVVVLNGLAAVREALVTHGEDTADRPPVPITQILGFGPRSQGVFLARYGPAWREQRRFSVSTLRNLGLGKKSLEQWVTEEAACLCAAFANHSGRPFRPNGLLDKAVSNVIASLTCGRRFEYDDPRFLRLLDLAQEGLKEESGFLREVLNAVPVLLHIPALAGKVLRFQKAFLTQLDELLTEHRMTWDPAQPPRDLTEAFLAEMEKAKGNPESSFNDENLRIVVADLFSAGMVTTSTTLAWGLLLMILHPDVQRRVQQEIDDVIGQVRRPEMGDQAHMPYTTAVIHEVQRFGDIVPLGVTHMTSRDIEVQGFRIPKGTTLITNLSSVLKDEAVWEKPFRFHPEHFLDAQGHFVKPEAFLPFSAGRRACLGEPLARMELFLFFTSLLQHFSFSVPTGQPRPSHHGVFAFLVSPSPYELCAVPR
Chain of Muscarinic acetylcholine receptor M1 (Rattus norvegicus) (P08482 whole entry, looked up): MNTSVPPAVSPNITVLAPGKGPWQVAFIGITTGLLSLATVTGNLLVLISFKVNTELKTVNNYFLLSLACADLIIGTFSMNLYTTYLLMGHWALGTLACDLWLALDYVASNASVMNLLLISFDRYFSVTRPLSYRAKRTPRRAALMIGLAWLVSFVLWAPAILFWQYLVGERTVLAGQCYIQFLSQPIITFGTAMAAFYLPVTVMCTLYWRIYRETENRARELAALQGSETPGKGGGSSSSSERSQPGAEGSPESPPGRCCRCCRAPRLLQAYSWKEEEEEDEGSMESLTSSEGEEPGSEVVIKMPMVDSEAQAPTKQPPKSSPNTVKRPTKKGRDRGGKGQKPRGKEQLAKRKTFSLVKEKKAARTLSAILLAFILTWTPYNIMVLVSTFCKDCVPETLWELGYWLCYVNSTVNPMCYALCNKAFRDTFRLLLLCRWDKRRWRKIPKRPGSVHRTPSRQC
Chain of DNA dC->dU-editing enzyme APOBEC-3G (Homo sapiens) (Q9HC16 whole entry, looked up): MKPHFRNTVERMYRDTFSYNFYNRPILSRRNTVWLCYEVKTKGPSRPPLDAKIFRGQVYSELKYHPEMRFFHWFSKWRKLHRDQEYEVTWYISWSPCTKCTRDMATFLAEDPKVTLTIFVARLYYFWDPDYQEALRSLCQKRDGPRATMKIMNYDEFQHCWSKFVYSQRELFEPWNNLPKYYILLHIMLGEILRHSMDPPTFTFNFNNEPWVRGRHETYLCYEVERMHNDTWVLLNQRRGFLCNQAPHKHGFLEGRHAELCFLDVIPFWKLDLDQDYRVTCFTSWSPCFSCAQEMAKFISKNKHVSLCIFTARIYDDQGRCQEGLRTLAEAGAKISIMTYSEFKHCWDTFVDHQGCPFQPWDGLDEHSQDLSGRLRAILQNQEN
Chain of Peroxisome proliferator-activated receptor gamma (Homo sapiens) (P37231 whole entry, looked up): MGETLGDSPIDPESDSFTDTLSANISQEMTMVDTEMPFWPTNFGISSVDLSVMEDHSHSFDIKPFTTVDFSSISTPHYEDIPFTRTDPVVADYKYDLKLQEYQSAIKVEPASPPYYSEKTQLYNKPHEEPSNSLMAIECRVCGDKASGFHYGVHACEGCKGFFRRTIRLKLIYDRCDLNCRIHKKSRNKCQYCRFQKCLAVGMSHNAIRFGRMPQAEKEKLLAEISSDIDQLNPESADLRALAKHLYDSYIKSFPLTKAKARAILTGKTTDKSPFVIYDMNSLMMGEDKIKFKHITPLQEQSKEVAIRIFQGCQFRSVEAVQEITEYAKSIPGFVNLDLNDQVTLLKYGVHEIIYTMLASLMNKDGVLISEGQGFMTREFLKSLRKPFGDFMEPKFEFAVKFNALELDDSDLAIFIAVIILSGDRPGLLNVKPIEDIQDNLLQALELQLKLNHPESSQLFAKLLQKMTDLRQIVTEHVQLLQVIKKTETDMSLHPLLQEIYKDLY

Consider `ClC1=C(Cl)C(Cl)(Cl)C(Cl)=C1Cl`, for which the Potency result in experiment [1] was “inactive”.
For the compound `CO[C@H]1/C=C/O[C@@]2(C)Oc3c(C)c(O)c4c(O)c(c5c(c4c3C2=O)NC2(CCN(CC(C)C)CC2)N=5)=NC(=O)/C(C)=C\C=C\[C@H](C)[C@H](O)[C@@H](C)[C@@H](O)[C@@H](C)[C@H](OC(C)=O)[C@@H]1C`, the Potency result in experiment [2] was “inactive”.
In the case of `COc1cc2c(c(OC)c1OC)-c1ccc(OC)c(=O)cc1[C@H](NC(C)=O)CC2`, in experiment [3], the Potency result is “inactive” and the result was inactive. In addition, in [4], the compound was called inactive.
Turning to `CN1CCc2cc(O)c(O)cc2[C@H](c2ccccc2)C1`, in experiment [5], the Potency was 10 µM (active).
In the case of `FC(F)(F)c1cc(CO[C@@H]2CCCN[C@H]2c2ccccc2)cc(C(F)(F)F)c1`, the Potency entry in experiment [6] and in experiment [7] was “inactive” each time. In addition, the Potency in experiment [5] is 10 µM (active).
In the case of `C[C@H](O)[C@@H]1C(=O)N2C(C(=O)O)=C(SCCN=CN)C[C@@H]12`, the Potency entry in the experiment with 3D7, in the experiment with CP185, in the experiment with CP192, in the experiment on CP194, in the experiment with CP201 and with CP203 was “inactive” in each case. For the same compound, the Potency result with CP238, in the experiment with CP247, in the experiment with CP286, with CP291, with CP305 and with DIV30 was “inactive” throughout. The Potency result in the experiment on PC49 is “inactive”.
`O=C(/C=C\c1ccc(O)cc1)c1ccc(O)cc1O`: the Potency entry in experiment [7] is “inactive”.
